Source: PubChem (Broad Institute)
Shown is part of a subset that was picked to be rich in hits.
STK33 inh: inhibitors of human STK33 kinase | inhibition, % at 12.5 µM | hit rate 0.44% among 27,000 | ADP-Glo luminescence, MBP substrate; in the data active = inhibition above about 20%
NOMO-1 viab: STK33 inhibitor candidate reducing NOMO-1 cell viability | NOMO-1 AML viability, CellTiter-Glo luminescence, 72 h | inhibition, % (no concentration beside the values) | hit rate 7.5% among 37,000 | AID 2330; in the data active = inhibition above about 80%
PD-1 reversal: reversal of PD-1 mediated T-cell inhibition | primary human CD4 T cells, PD-L1 beads, CellTiter-Glo 96 h | activation, % (no concentration beside the values) | 29,000 tested, under 10 active | AID 2316; call rule not given here;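 note: 0% = median vehicle wells and 100% = positive control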
Active calls of the source: *.

`C[C@H](CO)N1C[C@H](C)[C@H](CN(C)Cc2ccc(C(F)(F)F)cc2)Oc2c(NC(=O)Nc3cccc4ccccc34)cccc2C1=O` gave NOMO-1 viab 112* and PD-1 reversal -5.
Screening Cc1ccc(NC(=O)CN(c2ccc(Cl)c(C(F)(F)F)c2)S(C)(=O)=O)cc1Cl returned STK33 inh 2 and NOMO-1 viab 55.
For Cc1ccc(OCC(=O)Nc2cccc(-c3nc4ccccc4[nH]3)c2)cc1 the results were STK33 inh 0, NOMO-1 viab 7 and PD-1 reversal 0.
Screening O=C(CSc1n[nH]c(-c2ccc(Cl)cc2)n1)Nc1ccc(F)c(Cl)c1 returned STK33 inh 1, NOMO-1 viab 20 and PD-1 reversal -2.
Screening COC(=O)c1ccc(C=Nc2ccc3oc(-c4ccc(C)cc4)nc3c2)cc1 returned NOMO-1 viab -22 and PD-1 reversal 1.
Screening O=C(CC1Sc2ncnn2C1=O)Nc1ccc(Cl)cc1 (centres undefined) returned STK33 inh -1 and NOMO-1 viab 107*.
Screening COc1ccc(C(=O)Nc2ccc3nc(SCC(=O)N4CCOCC4)sc3c2)cc1OC returned STK33 inh -4, NOMO-1 viab 33 and PD-1 reversal 6.
Screening C[C@@H]1CCCCO[C@@H](CN(C)Cc2ccc(C(F)(F)F)cc2)[C@@H](C)CN([C@H](C)CO)C(=O)c2cc(NC(=O)NC3CCCCC3)ccc2O1 returned STK33 inh 8, NOMO-1 viab inconclusive and PD-1 reversal -1.
Screening O=C(CSc1ncnc2sc(-c3ccccc3)cc12)c1ccc2c(c1)OCCO2 returned NOMO-1 viab 20 and PD-1 reversal 0.
Screening C[C@@H]1CN([C@H](C)CO)C(=O)c2cccc(NC(=O)c3nc4ccccc4s3)c2O[C@H]1CN(C)Cc1ccc(C(F)(F)F)cc1 returned NOMO-1 viab 101* and PD-1 reversal -4.
`COc1ccc2c(c1)SC1=NC(=O)C(Cc3ccccc3)C(=O)N12` (centres undefined) gave NOMO-1 viab 6 and PD-1 reversal 1.
For COc1ccc(NC(=O)CSc2nc3c(cc2C#N)CCCCC3)cc1OC the results were STK33 inh 1, NOMO-1 viab 3 and PD-1 reversal -1.
CCOC(=O)c1ccc(NC(=O)CN2C(=O)C3C4C=CC(C5CC45)C3C2=O)cc1 (centres undefined) was read as STK33 inh -3, NOMO-1 viab 1 and PD-1 reversal 2.
`C[C@H]1CN([C@@H](C)CO)C(=O)c2cccc(NC(=O)Nc3ccc(F)cc3)c2O[C@@H]1CN(C)Cc1ccc(-c2ccccc2)cc1` gave NOMO-1 viab 59.
For Cc1cc(C(=O)Nc2cccc3c2O[C@@H](CN(C)Cc2ccc(-c4ccccc4)cc2)[C@H](C)CN([C@@H](C)CO)C3=O)n(C)n1 the results were NOMO-1 viab 46 and PD-1 reversal -1.
CC(C)Cc1c(O)nc(SCC(=O)NC(C)(C)C)[nH]c1=O was read as STK33 inh 0, NOMO-1 viab -5 and PD-1 reversal 0.
For NNC(=O)CS(=O)Cc1cccc(C(F)(F)F)c1 (centres undefined) the results were NOMO-1 viab 1 and PD-1 reversal 0.
Screening C=C1C(=O)O[C@@H]2C3=C(C)CC[C@]34O[C@@H](C[C@@H]4C)[C@H]12 returned STK33 inh -1, NOMO-1 viab 114* and PD-1 reversal -13.
Screening C[C@@H]1CCCCO[C@H](CN(C)Cc2ccc(C(F)(F)F)cc2)[C@@H](C)CN([C@H](C)CO)C(=O)c2cc(NS(=O)(=O)c3ccccc3)ccc2O1 returned NOMO-1 viab 95*.
C[C@@H]1CN([C@@H](C)CO)C(=O)Cc2cc(NC(=O)Nc3ccccc3)ccc2O[C@@H]1CN(C)S(=O)(=O)c1ccccc1 was read as STK33 inh 11 and NOMO-1 viab 53.
Screening C[C@H](CO)N1C[C@H](C)[C@H](CN(C)CC2CC2)Oc2c(NC(=O)Nc3ccc(C(F)(F)F)cc3)cccc2C1=O returned NOMO-1 viab 44 and PD-1 reversal 0.
Screening Cc1ccc(S(=O)(=O)NCC(=O)N2CCC(C)CC2)cc1 returned NOMO-1 viab 2 and PD-1 reversal 2.
Screening C[C@@H]1CN([C@H](C)CO)C(=O)c2cccc(NC(=O)C3CC3)c2O[C@H]1CN(C)Cc1ccc(C(=O)O)cc1 returned NOMO-1 viab 8 and PD-1 reversal 0.
